Results: publication PMC12136788
Positions count from the first letter of the chain named. Over roughly 24,000 sequences, “enrichment r” has its median near 0.99; the highest 2% begin near 3.7. For the sample, the highest values were picked, then their nearest neighbours and some sequences at random.

T1: UNK ZnF1-3 (human, UniProt Q9C0B0 31-174)
T1 sequence: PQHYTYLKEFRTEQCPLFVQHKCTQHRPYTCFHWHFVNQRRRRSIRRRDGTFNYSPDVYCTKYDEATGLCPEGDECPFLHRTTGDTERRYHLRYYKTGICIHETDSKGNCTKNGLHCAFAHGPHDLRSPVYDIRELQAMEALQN

B1: chr18:90710673:90710674:+_ENSMUSG00000024614_ENSMUST00000025515|mus_mus|motif|central (ssRNA)
RNA: GGGAGUUCUACAGUCCGACGAUCACCUAAUAAAAAUUCUGAAAUUAGCUAAAAUGAAGGCAUCAAAAUUAACAAAUGAUCGGUAGUAAACAUUAUCACAAAAUACCCACUCUUAGACACGACUGCAUUCUGAUGAAAGAUGCGCAACAGAGGAUUGAGCAUCA
B2: chr2:176857141:176857142:-_ENSG00000144320_ENST00000272748|hu_mus|motif|central (ssRNA)
RNA: GGGAGUUCUACAGUCCGACGAUCUUUUUGCAAUCUCUGAUUUUUUUCUCUAAAUUCUUCCAAUGCUUGAAUUUCCUUAUCGGUAUUUUCUAGAACUUCUACUGUUGAAGGUUUUGCCCUCCAUCGAGAAAAUAAUCCACCCAUCAACAGAGGAUUGAGCAUCA
B3: 47141246_47141366_1218_CDS_ENSMUSG00000038291_ENSMUST00000170416|mouse|control|control (ssRNA)
RNA: GGGAGUUCUACAGUCCGACGAUCUUCUUCCUCACGCAUGAGCUUCUCAUACAGGUCGCUGACGAGGAAGGAGGGGUAAUACCGCUCCCUCAGCACCUCGGACACAUCGGCUUGGAUUUUGCUGAACACCUCGAUGCCUCUGUUCAACAGAGGAUUGAGCAUCA
B4: chr17:26875717:26875718:-_ENSG00000109103_ENST00000335765|hu_mus|FALSE|FALSE (ssRNA)
RNA: GGGAGUUCUACAGUCCGACGAUCACGGAUCUUGAACCUGACGAAGUCAAUCUUGUAGAUAUUUUCCUCAGGGGAGCACAGGUAGUCACCCGUGAUCCGCUGCAGCCCCAGCACAUCCUCCGGCCCGAUGGGCUGCUUGCCCUGCAACAGAGGAUUGAGCAUCA
B5: 230825810_230827160_2020_CDS_ENSG00000135775_ENST00000366669|human|control|control (ssRNA)
RNA: GGGAGUUCUACAGUCCGACGAUCGUUUAAUACAUCUGACACGGUUUCAUAGUACUUAUGAGUGCUUUCACUGAGAGUGCCUUCUAGCCACUGCUGAAUUAUUGCUUGUUUGAGCUUAUCCUUGUGUCCGCUCUGAAGCUGGAACAACAGAGGAUUGAGCAUCA
B6: chr2:242098653:242098654:+_ENSG00000115685_ENST00000406106|hu_mus|FALSE|FALSE (ssRNA)
RNA: GGGAGUUCUACAGUCCGACGAUCAUCAUAGAGAUCCAGUUCUCGAAGACUCUGCAGUUCUUCCAGGUUUUCAAUGCAUUUAAUUAGGUUUUGACGAAGGCAGAGUGACUUCACUUUCUUUAGCACCUCCAAGCCUUCAAUCUUCAACAGAGGAUUGAGCAUCA
B7: chr15:85259290:85259291:-_ENSG00000140612_ENST00000559729|hu_mus|FALSE|FALSE (ssRNA)
RNA: GGGAGUUCUACAGUCCGACGAUCAUUUAGGACUUGGUAGUACAGCUGCCUCUUGUUCAUCCGCCGCACAUCGUCUAGAAAGUCUAGAGACAGCAUGGUGAGAUGGAGAGCGCGACAACUAGCAGCCAAGAGGGCGCGAUAGAACAACAGAGGAUUGAGCAUCA
B8: 5810229_5811228_1359_CDS_ENSG00000099219_ENST00000339450|human|control|control (ssRNA)
RNA: GGGAGUUCUACAGUCCGACGAUCAGUCUUAUGUUUGGGCUGCAAAAAUUUUUUGCCCAGGUACAAAACAACACCCAUUACCACCAUGUAGUUUAUGAUUGAGCCAAUACGAGAGGGGUAGGCAAUGACAAACAGGCCCAGCACCAACAGAGGAUUGAGCAUCA
B9: chr8:13019523:13019524:+_ENSMUSG00000031442_ENSMUST00000123811|mus_mus|FALSE|FALSE (ssRNA)
RNA: GGGAGUUCUACAGUCCGACGAUCUUAAAGUUUUGAGGCCAGAGUACCACAAAAAAUGGCCAUGGGGUUAAUCCCUGUUUAAAAAAAAUCAAAAACUUAUAAAAGACGAGAGUCCCUUGACCCCCCCUUAGGCUGUUGGUAGCACAACAGAGGAUUGAGCAUCA
B10: 2747543_2750058_4223_CDS_ENSG00000101596_ENST00000320876|human|control|control (ssRNA)
RNA: GGGAGUUCUACAGUCCGACGAUCUUGGUUUGAAGGCAUGAGCUUUAAAUUGCUAGCUUUUGUAAGACUUAUUUUAACAUGUUGUACCGGUGCUGGAUUAUCCCACUGAUCACAAAGUUGAACAAUAAUAGGGUUCUGUAAAUCCAACAGAGGAUUGAGCAUCA
B11: chr2:125083379:125083380:+_ENSMUSG00000027203_ENSMUST00000082122|mus_mus|motif|central (ssRNA)
RNA: GGGAGUUCUACAGUCCGACGAUCUUAAAAAAAAUUACAAAUGAUACAGCAAUUAUGAUCAAAAACAGUUUUUGGAAGGCGGUAAUUUAAAUAAUACAACAACAACAAAAAAUCUAACUGUACCCUGGGUUUUACCAAGUCUGCCAACAGAGGAUUGAGCAUCA
B12: chr13:107772667:107772668:-_ENSMUSG00000021693_ENSMUST00000022204|mus_hu|motif|central (ssRNA)
RNA: GGGAGUUCUACAGUCCGACGAUCCAUUUCAUUAGGAGCUGAGUCAUCAAAGGCAUAAUCAAAACGAAAUGUUUGGUUUUCGGGGUACCUUGUUAAAUCUACUUUUUGUUUUGGUUCAUGUACCAUCACAACAUCUUUACUAGGCAACAGAGGAUUGAGCAUCA
B13: chr2:125083379:125083380:+_ENSMUSG00000027203_ENSMUST00000082122|mus_mus|FALSE|FALSE (ssRNA)
RNA: B11 RNA with G80U, G81A
B14: chr8:90938390:90938391:+_ENSG00000164823_ENST00000451899|hu_hu|motif|central (ssRNA)
RNA: GGGAGUUCUACAGUCCGACGAUCAAGAAUAUGAAGUACCUGUCAAGGUUUCAACGAUAAAAAUAUUUUUUAAAAGACCCGGUUUGGUAAUAAAUUAGAUUUAUACAAUUGAUAAUUUCAAAAUAAAUAAAAUCUGAGUUGUAACAACAGAGGAUUGAGCAUCA
B15: chr8:90938390:90938391:+_ENSG00000164823_ENST00000451899|hu_hu|FALSE|FALSE (ssRNA)
RNA: B14 RNA with G80U, G81A
B16: chrX:101157612:101157613:-_ENSMUSG00000056537_ENSMUST00000070705|mus_mus|motif|central (ssRNA)
RNA: GGGAGUUCUACAGUCCGACGAUCAAAUUAUCAGUAACAGGUUAGCAAUUCAUCUGGUACCGAAAUCAAAUGUUUAAGUCCGGAAAUGUUGUUUUUAAAAUAUUCUUUCCAUCCUGAAAGAGAAACUAGAGAAAAGGCAUGAUACAACAGAGGAUUGAGCAUCA
B17: chr2:44571030:44571031:-_ENSG00000138078_ENST00000409411|hu_hu|FALSE|FALSE (ssRNA)
RNA: GGGAGUUCUACAGUCCGACGAUCUCUUAUCUUGGCAGCCACAUAUUUUUCAUCUGGAGCAACUCUGAUACAAUCAAUGAAGGGCUGGUCUAACUUAAGUUCCUCCAAAUUGAAUAAAACUUCAUAAUUAUCAUUGUCUGCUUCCAACAGAGGAUUGAGCAUCA
B18: chr9:127920631:127920632:-_ENSG00000119414_ENST00000456642|hu_mus|motif|central (ssRNA)
RNA: GGGAGUUCUACAGUCCGACGAUCAAUACGGUCAGGCCACUUAGCCUUUAGUGCAAGAAGAUAAGUGAAGGUCUCCAAACGGUAGUAACCUCUGUCUACAAAAUCACCCAUAAAUAUGUAGUUUGUGUCAGGAACCUGACCUCCCAACAGAGGAUUGAGCAUCA
B19: chr7:140404665:140404666:+_ENSG00000090266_ENST00000247866|hu_hu|hu_hu_hu_mus_False|1_1 (ssRNA)
RNA: GGGAGUUCUACAGUCCGACGAUCUGCUCCUACUCGUCCAGAGAGUUUACAGUGUCAGUCCUCGUCAUCAGGAGGGAUUCCCAGUUCUUCAUCUGUCCACUGUGAAGGAUCUGGAUAUGAAAAGUGACCCAGCACAGCUUCUGACAACAGAGGAUUGAGCAUCA
B20: chr7:109302599:109302600:-_ENSMUSG00000063550_ENSMUST00000070165|mus_mus|FALSE|FALSE (ssRNA)
RNA: GGGAGUUCUACAGUCCGACGAUCAGAGUCAUCUUCUCCAUCCUGCUGAUUGUUCUCAUCAACAGGUUUGCUCAGGAAGCUAAAUCUUUCUCCAUUUUCUGGAUACUCAGAGGGUGAAGCUAGAUCUUCUGAAUCAUGAUUAACCAACAGAGGAUUGAGCAUCA
B21: chr8:26227902:26227903:+_ENSG00000221914_ENST00000315985|hu_hu|motif|central (ssRNA)
RNA: GGGAGUUCUACAGUCCGACGAUCGGAAUGCCAACCCUAAUUCACUUUGUCUUGAAAUAUAUACAGAUUGUUUGUAGUAGCGGCGGCAAUGAUAUUUUCCUUGGGGUGCCAGGCUGUGUGAAGGAUUUUCUUAUUGAAGUCUAGCAACAGAGGAUUGAGCAUCA
B22: 16983635_16983755_221_5pUTR_ENSMUSG00000063358_ENSMUST00000069107|mouse|control|control (ssRNA)
RNA: GGGAGUUCUACAGUCCGACGAUCGACCAUCUCCGGGCCCGCCGCCGCCGCCGCCGCCAUGUUGGCUGCACAGCCGCCGCCGCCGCCGCCGCCGCCGCGUUCGGUUCGACGCUUCGCGGCUGCCGCUCGACUUAUGCUGCGCUUCAACAGAGGAUUGAGCAUCA

Each binder was assayed against T1, UNK ZnF1-3 (assay: nsRBNS (natural sequence RNA bind-n-seq); RBNS binding buffer (assumed for nsRBNS): 25 mM Tris pH 7.5, 150 mM KCl, 3 mM MgCl2, 0.01% Triton X-100, 500 ug/ml BSA, 20 U/ml SUPERase-In, 4 C; UNK is unkempt and MSI1 is Musashi-1; names of the RNAs are library labels; protein concentration not given here; high values mean tight binding).

Row | Binder | binding signal [enrichment R]
1 | B1 | 1.85
2 | B2 | 0.366
3 | B3 | 0.729
4 | B4 | 0.51
5 | B5 | 0.468
6 | B6 | 0.6
7 | B7 | 0.618
8 | B8 | 1.77
9 | B9 | 4.16
10 | B10 | 1.18
11 | B11 | 4.51
12 | B12 | 1.02
13 | B13 | 4.2
14 | B14 | 6.04
15 | B15 | 2.3
16 | B16 | 1.32
17 | B17 | 1
18 | B18 | 0.995
19 | B19 | 1.35
20 | B20 | 0.565
21 | B21 | 1.11
22 | B22 | 0.486
